High-throughput results (PubChem)
A selection follows.
aSyn UTR act – Activators via SNCA 5'UTR binding, MLPCN; activity score, % (tested at 7.5 µM), hits read low; actives 7.1% (n = 300,000); alpha-synuclein 5'UTR reporter, activators screen; in the data active means activity score below about -60%
Of the large screens only hits and unclear results are named; the others gave an inactive call.

O=c1[nH]c(/C=C/c2cccc3ccccc23)nc2ccccc12	aSyn UTR act -104
Cc1ccc(COc2ccc3c(c2)OCO3)cc1	aSyn UTR act -114
COc1ccc(-c2csc(N=C(N)N)n2)cc1	aSyn UTR act -140.8
CCOC(=O)C(C)n1cnc2c(cnn2-c2ccc(Cl)cc2)c1=O (stereo not drawn)	aSyn UTR act -135.3
CCCCOC(=O)Nc1nc2ccccc2s1	aSyn UTR act -252.5
Cc1cc([N+](=O)[O-])ccc1NC(=O)/C=C/c1cccs1	aSyn UTR act -158
CCOC(=O)c1sc(NC(=O)Nc2ccc(Cl)cc2)nc1C	aSyn UTR act -175
COc1ccc(NC(=O)Nc2nnc(-c3cccs3)s2)cc1	aSyn UTR act -112.8
Cc1nc(N)sc1N=Nc1ccccc1C(F)(F)F	aSyn UTR act -184
O=C(Nc1ccccc1)c1ccccc1O	aSyn UTR act -151
Cc1ccc(Nc2cc(C)nc(-c3ccccc3O)n2)cc1	aSyn UTR act -116
Nc1c(C(=O)c2ccccc2)sc2nsc(SCCN3CCCC3)c12	aSyn UTR act -87
COc1ccc(NC(=O)Nc2ccc3oc(C)nc3c2)cc1	aSyn UTR act -164
COc1ccc(-c2noc(-c3ccco3)n2)cc1OC	aSyn UTR act -110
Cc1cc2ncc(-c3ccc(Cl)cc3)cn2n1	aSyn UTR act -84
Cc1ccc(C(=O)Nc2cccc(C(=O)N3CCOCC3)c2)cc1	aSyn UTR act -89
CN(C(=O)/C=C/c1ccccc1)C1CCCCC1	aSyn UTR act -98
COc1cccc(C(=O)O/N=C(\N)c2ccc(C)cc2)c1	aSyn UTR act -211.2
O=C(N/N=C/c1cccc2ccccc12)c1cccs1	aSyn UTR act -163.9
CCOC(=O)c1sc2nc(-c3cccnc3)ccc2c1N	aSyn UTR act -150
O=C(NC(=S)Nc1ccc(N2CCCCC2)cc1)c1ccc2c(c1)OCCO2	aSyn UTR act -125
CO/N=C/C(C#N)=C/c1ccc(OC)cc1	aSyn UTR act -81.1
CCCn1nnc(NC(=O)c2ccc3c(c2)OCO3)n1	aSyn UTR act -90
Cc1cc2oc(C(=O)Nc3nonc3C)c(C)c2cc1C	aSyn UTR act -175
CC1(C)C2C/C(=N\O)C(C)(/[N+]([O-])=C/c3cccc([N+](=O)[O-])c3)CC21 (stereo not drawn)	aSyn UTR act -62
Cc1ccc(Nc2nc(Cl)nc(NC(C)(C)C)n2)cc1	aSyn UTR act -154
COc1ccc(C(=O)NC(=S)NNC(=O)c2ccc3ccccc3n2)cc1	none
Cc1cccc(N2Cc3ccc(Br)cc3C2)c1	aSyn UTR act -125
CC(=O)c1c(C)[nH]c(C(=O)Nc2ccc(F)cc2F)c1C	aSyn UTR act -111
COc1cccc(C(=O)Nc2nnc(-c3ccccc3)s2)c1	aSyn UTR act -224
Cc1ccc(C(=O)N2CCc3ccccc32)cc1	aSyn UTR act -112.1
CCc1nnc2c3cnn(-c4ccccc4)c3ncn12	aSyn UTR act -183.2
O=C(O)c1cccc(N/N=C/c2cc(Br)cc(Br)c2O)c1	aSyn UTR act -231.9
CN(C)/C=C/C(=O)c1ccc(-c2ccc(Cl)cc2Cl)o1	aSyn UTR act -106.2
O=C(CCC1CCCCC1)Nc1nccs1	aSyn UTR act -62
Cc1ccc(N2NC(C)(c3cccs3)NC2=S)cc1 (stereo not drawn)	aSyn UTR act -151
CC(C)(C)C(=O)Nc1nc2ccc(S(C)(=O)=O)cc2s1	aSyn UTR act -112
O=C(/C=C/c1ccco1)Nc1cccc(NC(=O)/C=C/c2ccco2)n1	aSyn UTR act -192.9
Fc1ccc(N/N=C/c2ccncc2)c(F)c1	aSyn UTR act -177
Cc1cc(C)c2nc(NNC(=O)c3ccc(S(=O)(=O)N4CC(C)CC(C)C4)cc3)sc2c1 (stereo not drawn)	none
Nc1c(C(=O)c2ccc(Br)cc2)oc2ccccc12	aSyn UTR act -173.7
O=C(Nc1cccnc1)c1ccc(CSc2ccccc2)cc1	aSyn UTR act -115
Cc1ccc(/C(O)=C2\C(=O)C(=O)N(Cc3cccnc3)C2c2ccccc2[N+](=O)[O-])cc1 (stereo not drawn)	aSyn UTR act -98.9
O=C(NC1CCCCC1)C(=S)NCCc1ccccc1	aSyn UTR act -62.3
NC(=S)N/N=C/c1ccc2c(c1)OCCO2	aSyn UTR act -76
CC1CCN(c2nc3ccc(C(=O)N4CCN(Cc5ccccc5)CC4)cc3s2)CC1	aSyn UTR act -136.8
CCN(CC)S(=O)(=O)c1cccc(C(=O)Nc2ccc(Cl)cn2)c1	aSyn UTR act -76
CC(NC(=O)c1cc(COc2cccc(C(F)(F)F)c2)on1)c1nccs1 (stereo not drawn)	aSyn UTR act -62
N#C/C(=C(/O)c1ccc(Cl)cc1)c1nc2ccccc2[nH]1	aSyn UTR act -67.3
O=C(Nc1ccc(-c2nc3ccccc3[nH]2)cc1)C1CCCO1 (stereo not drawn)	none
CN(C)CCCN(C(=O)c1sc2ccccc2c1Cl)c1nc2ccc(F)cc2s1	aSyn UTR act -98.8
COc1ccccc1CNC(=O)CSc1ccsc1[N+](=O)[O-]	aSyn UTR act -114
Cn1c(SCc2ccc(C#N)cc2Cl)nc2ccccc21	aSyn UTR act -176
CC(NC(=O)NC(=O)c1ccc(Cl)cc1Cl)C1CC1 (stereo not drawn)	aSyn UTR act -69.6
O=C(Nc1ccc(Cl)cn1)c1cccc(F)c1	aSyn UTR act -204
Cc1ccc(CNc2ccc(N3CCOCC3)cc2)cc1	aSyn UTR act -108
N/C(=N\OC(=O)c1ccccc1Cl)c1cccc([N+](=O)[O-])c1	aSyn UTR act -67
CCCNC(=S)Nc1ccc(Nc2ccccc2)cc1	aSyn UTR act -87
Cn1cccc1/C=C1\SC(=Nc2cccc(O)c2)NC1=O	aSyn UTR act -240.8
COc1ccc(NC(=O)c2cn(-c3ccccc3)nc2-c2cc3ccccc3o2)cc1	aSyn UTR act -70.8
N/C(=N\OC(=O)c1ccc2c(c1)OCO2)c1cccc([N+](=O)[O-])c1	aSyn UTR act -132.7
Cc1ccc2c(CN(C)Cc3ccccc3)cc(=O)oc2c1C	aSyn UTR act -80
CCCCCCN1Cc2ccccc2C1	aSyn UTR act -117
CS(=O)(=O)c1ccc2nc(NC(=O)c3ccccc3Br)sc2c1	aSyn UTR act -103.8
O=S(=O)(Nc1ccc(F)cc1Cl)c1ccc(-c2cnc(C3CC3)o2)cc1	none
Cc1ccc(NC(=O)c2cc(C)n(-c3cccc(C)c3)c2C)cc1	aSyn UTR act -62
Cc1cc(OCc2nc(-c3cccnc3)no2)c(C)cc1Br	aSyn UTR act -68.5
CCC(=O)Nc1ccc(NC(=S)NC(=O)/C=C/c2ccccc2)cc1	aSyn UTR act -62
Cc1ccc(-c2nnc(SCC#CCOC(=O)c3cccs3)o2)cc1	aSyn UTR act -71
Cc1ccc2[nH]c(C(=O)N/N=C/c3ccc([N+](=O)[O-])cc3)c(C)c2c1	aSyn UTR act -63
Cc1cccc(/C(N)=N/OC(=O)CCc2ccccc2)c1	aSyn UTR act -157
Cc1cccc(-n2ncc3c(N(C)C4CCCCC4)ncnc32)c1	none
Cc1ccsc1C(=O)OCC(=O)NCCC1=CCCCC1	aSyn UTR act -81
COc1ccc(-c2nn(-c3ccccc3)cc2N)cc1	aSyn UTR act -167
O=C1C=C(c2ccc3[nH]ccc3c2)CCC1	aSyn UTR act -151
Cc1ccc(Nc2ncnc(-n3cccc3)n2)cc1Cl	aSyn UTR act -124.7
O=C1c2ccccc2C(=O)C12OC2c1ccc(Cl)cc1 (stereo not drawn)	aSyn UTR act -72
CCOc1ccc(NC(=O)CN(C)c2ccc(S(=O)(=O)N(C(C)C)C(C)C)cn2)cc1OCC	none
Nc1ccc2oc(=O)c3ccccc3c2c1	aSyn UTR act -174
O=C(N/N=C/c1cc([N+](=O)[O-])ccc1Cl)c1cnccn1	none
CC(=O)N/N=C\c1ccccc1OC/C=C/c1ccccc1	aSyn UTR act -128
COc1ccc(-c2cc(-c3ccc(OC)cc3)[nH]n2)cc1	aSyn UTR act -155.1
CCOC(=O)/C(C#N)=C/c1ccc(-c2ccsc2C(=O)OC)o1	aSyn UTR act -117.4
CC(=O)c1ccc(NC(=O)Cc2cccs2)cc1	aSyn UTR act -84
